Assay results published in PubChem BioAssay (EPA / NIEHS).
Several values for one entry are separate records, joined by “and”; a condition that tells them apart may be missing. Identical values can stand only once. Inconclusive results are not listed. Activity calls are given as the source filed them. How the source made its calls, unless noted: active means hit-call score of the fitted dose curve at least 0.9, where 1 is the maximum; inconclusive means response in the unintended direction; inactive means score below 0.9.

Key:
[1] = molecular target: mouse Peroxisome Proliferator-activated Receptor gamma (PPARg), Pparg (gene 19016) (UniProt P37238); assay: ATG_mPPARg_XSP2: Attagene TRANS-FACTORIAL Multi-Species (XSP2) HepG2 Assay for mouse Peroxisome Proliferator-activated Receptor gamma (PPARg) (AID 2283830);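 further: hits are gains in reporter mRNA above DMSO so AC50 marks activation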
Chain of mouse Peroxisome Proliferator-activated Receptor gamma (PPARg), Pparg (gene 19016) (P37238 whole entry, looked up, the tested form may be a part): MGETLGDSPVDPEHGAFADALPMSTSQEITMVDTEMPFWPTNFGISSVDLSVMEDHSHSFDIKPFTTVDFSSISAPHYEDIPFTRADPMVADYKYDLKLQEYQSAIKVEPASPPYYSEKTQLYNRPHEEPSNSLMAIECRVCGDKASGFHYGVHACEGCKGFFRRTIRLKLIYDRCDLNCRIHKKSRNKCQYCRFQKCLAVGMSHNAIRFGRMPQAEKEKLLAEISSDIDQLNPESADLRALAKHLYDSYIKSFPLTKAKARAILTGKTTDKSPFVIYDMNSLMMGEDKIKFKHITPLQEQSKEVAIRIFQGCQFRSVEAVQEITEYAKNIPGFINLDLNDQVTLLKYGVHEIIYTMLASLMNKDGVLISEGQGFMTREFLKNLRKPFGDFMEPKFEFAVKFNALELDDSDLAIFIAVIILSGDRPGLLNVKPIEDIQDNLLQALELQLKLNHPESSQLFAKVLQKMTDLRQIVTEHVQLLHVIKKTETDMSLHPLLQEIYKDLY
Summary of the method: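 Multiplexed TRANS reporter readout: after 24 h chemical exposure of transfected HepG2 cells (with 3 nM 6-alpha-fluorotestosterone, 1.5 nM norgestrel present), RNA reverse-transcribed, amplified, 6-FAM-labelled and resolved by capillary electrophoresis; mouse PPARg-Gal4 induction scored against DMSO.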

[2] = molecular target: Nuclear receptor subfamily 1 group I member 2 (Mus musculus) (UniProt O54915); assay: ATG_mPXR_XSP2: Attagene TRANS-FACTORIAL Multi-Species (XSP1) HepG2 Assay for mouse Pregnane X Receptor (PXR) (AID 2283831)
Chain of Nuclear receptor subfamily 1 group I member 2 (Mus musculus) (O54915 whole entry, looked up, the tested form may be a part): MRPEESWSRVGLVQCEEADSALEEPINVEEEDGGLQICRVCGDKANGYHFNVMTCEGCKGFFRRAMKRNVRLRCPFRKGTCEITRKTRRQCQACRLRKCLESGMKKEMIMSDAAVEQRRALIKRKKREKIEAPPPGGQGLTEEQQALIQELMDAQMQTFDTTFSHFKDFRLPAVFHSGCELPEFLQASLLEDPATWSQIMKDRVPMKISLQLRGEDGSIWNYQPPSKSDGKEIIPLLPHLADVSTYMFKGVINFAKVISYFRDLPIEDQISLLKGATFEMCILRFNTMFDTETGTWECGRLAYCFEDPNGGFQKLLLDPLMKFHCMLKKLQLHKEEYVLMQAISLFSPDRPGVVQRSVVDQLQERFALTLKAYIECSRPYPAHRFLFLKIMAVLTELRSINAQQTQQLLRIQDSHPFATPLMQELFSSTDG
Summary of the method: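 Reporter transcripts were quantified by RT-PCR, FAM primer extension, HpaI digestion and capillary electrophoresis after 24 h of chemical exposure in transiently transfected HepG2 cells carrying chimeric receptor-GAL4 constructs; DMSO served as baseline.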

[3] = test system: zebrafish Peroxisome Proliferator-activated Receptor gamma (PPARg), gene 557037; assay: ATG_zfPPARg_XSP2: Attagene TRANS-FACTORIAL Multi-Species (XSP2) HepG2 Assay for zebrafish Peroxisome Proliferator-activated Receptor gamma (PPARg) (AID 2283833);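 further: actives increase reporter signal over DMSO so AC50 reflects activation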
Summary of the method: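 Multi-species TRANS format in HepG2, 24 h dosing; medium also contained 3 nM 6-alpha-fluorotestosterone and 1.5 nM norgestrel to stimulate androgen receptor. Zebrafish PPARg-GAL4 induced reporter mRNA was measured by RT-PCR/capillary electrophoresis.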

[4] = test system: turtle Thyroid Hormone Receptor, alpha (TRa), gene 101949057; assay: ATG_trTRa_XSP2: Attagene TRANS-FACTORIAL Multi-Species (XSP1) HepG2 Assay for turtle Thyroid Hormone Receptor, alpha (TRa) (AID 2283834);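 further: hits raise reporter mRNA over the DMSO baseline so AC50 marks activators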
Summary of the method: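 Transfection of HepG2 with multiple reporter transcription units, then chemical dosing for 24 h. Total RNA was reverse-transcribed, reporter sequences PCR-amplified and FAM-labelled, then sized by capillary electrophoresis. DMSO served as baseline.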

[5] = molecular target: zebrafish Thyroid Hormone Receptor beta (TRb), thrb (gene 30607) (UniProt Q9PVE4); assay: ATG_zfTRb_XSP2: Attagene TRANS-FACTORIAL Multi-Species (XSP1) HepG2 Assay for zebrafish Thyroid Hormone Receptor beta (TRb) (AID 2283836)
Chain of zebrafish Thyroid Hormone Receptor beta (TRb), thrb (gene 30607) (Q9PVE4 whole entry, looked up): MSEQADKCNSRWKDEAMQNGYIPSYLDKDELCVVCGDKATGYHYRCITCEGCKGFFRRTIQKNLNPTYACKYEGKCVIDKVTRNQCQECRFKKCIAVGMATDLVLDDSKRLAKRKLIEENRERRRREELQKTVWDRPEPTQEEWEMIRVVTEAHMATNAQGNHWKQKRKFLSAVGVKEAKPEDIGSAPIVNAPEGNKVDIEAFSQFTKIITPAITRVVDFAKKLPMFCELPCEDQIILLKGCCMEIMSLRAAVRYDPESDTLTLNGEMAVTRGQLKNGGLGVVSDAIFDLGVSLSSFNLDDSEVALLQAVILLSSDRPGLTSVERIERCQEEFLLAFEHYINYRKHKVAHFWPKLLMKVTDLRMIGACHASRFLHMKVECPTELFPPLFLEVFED
Summary of the method: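 Transfect HepG2 with multiple reporter transcription units, dose chemical, incubate 24 h. Isolate RNA, reverse-transcribe, amplify and fluorescently label reporter sequences, digest with HpaI, then resolve by capillary electrophoresis. Positive direction fitted against DMSO.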

[6] = molecular target: human Thyroid hormone Receptor alpha (TRa), THRA (gene 7067) (UniProt P10827); assay: ATG_hTRa_XSP2: Attagene TRANS-FACTORIAL Multi-Species (XSP2) HepG2 Assay for human Thyroid hormone Receptor alpha (TRa) (AID 2283838)
Chain of human Thyroid hormone Receptor alpha (TRa), THRA (gene 7067) (P10827 whole entry, looked up, the tested form may be a part): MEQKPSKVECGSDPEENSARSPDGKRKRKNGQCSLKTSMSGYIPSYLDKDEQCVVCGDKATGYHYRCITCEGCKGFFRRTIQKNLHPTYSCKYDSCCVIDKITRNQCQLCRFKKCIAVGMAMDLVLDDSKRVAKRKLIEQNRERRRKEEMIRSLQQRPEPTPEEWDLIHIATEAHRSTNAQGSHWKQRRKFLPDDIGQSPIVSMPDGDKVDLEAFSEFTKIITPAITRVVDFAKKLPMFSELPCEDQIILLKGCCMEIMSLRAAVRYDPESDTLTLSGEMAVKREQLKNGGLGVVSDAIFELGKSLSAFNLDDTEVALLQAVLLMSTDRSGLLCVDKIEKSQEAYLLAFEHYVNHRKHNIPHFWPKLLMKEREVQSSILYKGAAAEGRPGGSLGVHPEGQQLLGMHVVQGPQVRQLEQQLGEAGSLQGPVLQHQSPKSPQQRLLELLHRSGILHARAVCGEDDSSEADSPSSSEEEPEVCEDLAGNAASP
Summary of the method: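 Reporter transcripts were read by RT-PCR with fluorescent primer extension, HpaI digestion and capillary electrophoresis. These came from HepG2 cells carrying multiplexed TRa-Gal4 TRANS constructs, harvested 24 hours after dosing. The medium also held 6-alpha-fluorotestosterone (3 nM) and norgestrel (1.5 nM), and increases were fitted against DMSO.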

[7] = molecular target: frog Thyroid hormone Receptor alpha (TRa), thra-a (gene 397942) (UniProt P15204); assay: ATG_frTRa_XSP2: Attagene TRANS-FACTORIAL Multi-Species (XSP2) HepG2 Assay for frog Thyroid hormone Receptor alpha (TRa) (AID 2283839)
Chain of frog Thyroid hormone Receptor alpha (TRa), thra-a (gene 397942) (P15204 whole entry, looked up, the tested form may be a part): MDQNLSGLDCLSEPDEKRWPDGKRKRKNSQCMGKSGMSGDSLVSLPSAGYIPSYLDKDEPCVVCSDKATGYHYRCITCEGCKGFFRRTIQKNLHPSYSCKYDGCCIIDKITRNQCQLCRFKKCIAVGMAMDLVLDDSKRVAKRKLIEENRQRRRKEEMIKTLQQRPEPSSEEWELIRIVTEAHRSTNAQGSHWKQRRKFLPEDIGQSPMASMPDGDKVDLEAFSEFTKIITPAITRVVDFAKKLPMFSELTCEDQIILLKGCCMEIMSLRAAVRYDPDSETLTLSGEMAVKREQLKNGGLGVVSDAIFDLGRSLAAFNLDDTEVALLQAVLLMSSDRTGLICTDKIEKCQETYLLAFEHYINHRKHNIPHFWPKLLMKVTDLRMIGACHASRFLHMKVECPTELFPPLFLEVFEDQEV
Summary of the method: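 Transfect HepG2 with multiple reporter units (GAL4-UAS), dose chemical, incubate 24 h. Isolate RNA, reverse-transcribe, PCR-amplify reporter, label with 6-FAM by primer extension, digest with HpaI, run capillary electrophoresis; induction scored against DMSO.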

[8] = CPHEA_Stoker_NIS_Cytotoxicity: Cytotoxicity Assessment for CPHEA's Radioactive Iodide Uptake (RAIU) Assay for Sodium/Iodide Symporter (NIS) Inhibition, Stoker and Laws Labs (AID 2283897)
Summary of the method: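 CellTiter-Glo ATP luminescence gauged viability in HEK293T cells expressing human NIS after 2 h chemical exposure. Concentrations ran 0.001–100 uM in 0.5% DMSO; DMSO served as baseline for the loss-of-signal fit.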

[9] = CEETOX_H295R_11DCORT_noMTC: CeeTox H295R High-throughput Steroidogenesis Assay for 11-Deoxycortisol (11DCORT), maximum tolerated concentration (MTC) filtered results only (AID 2283911; active means hit-call score of the fitted dose curve at least 0.9, where 1 is the maximum; inactive means score below 0.9); details: actives raise or lower the signal
Summary of the method: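 Steroidogenesis was stimulated in H295R cells with 10 uM forskolin for 48 h before a 48 h chemical exposure. Secreted 11-deoxycortisol was measured by tandem mass spectrometry and fitted bidirectionally against DMSO controls.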

[10] = CEETOX_H295R_OHPREG_noMTC: CeeTox H295R High-throughput Steroidogenesis Assay for OH-Pregnenolone (OHPREG), maximum tolerated concentration (MTC) filtered results only (AID 2283912; active means hit-call score of the fitted dose curve at least 0.9, where 1 is the maximum; inactive means score below 0.9); details: actives raise or lower the signal
Summary of the method: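 Medium 17alpha-hydroxypregnenolone quantified by reverse-phase HPLC-MS/MS after 48 h chemical exposure of forskolin-prestimulated (10 uM, 48 h) H295R, 0.1% DMSO final. Fitting bidirectional relative to DMSO; no maximum-tolerated-concentration filtering applied.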

[11] = CEETOX_H295R_OHPROG_noMTC: CeeTox H295R High-throughput Steroidogenesis Assay for OH-Progesterone (OHPROG), maximum tolerated concentration (MTC) filtered results only (AID 2283914; active means hit-call score of the fitted dose curve at least 0.9, where 1 is the maximum; inactive means score below 0.9); details: actives raise or lower the signal
Summary of the method: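 After 48 h forskolin (10 uM) prestimulation, H295R adrenal cells received test chemical in 0.1% DMSO for 48 h. Medium 17alpha-hydroxyprogesterone was MTBE-extracted and measured by HPLC-MS/MS; gain or loss relative to DMSO, no MTT-based MTC filtering.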

[12] = CEETOX_H295R_CORTISOL_noMTC: CeeTox H295R High-throughput Steroidogenesis Assay for Cortisol, maximum tolerated concentration (MTC) filtered results only (AID 2283916; active means hit-call score of the fitted dose curve at least 0.9, where 1 is the maximum; inactive means score below 0.9); details: actives raise or lower the signal
Summary of the method: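 Cortisol secretion measured by LC-MS/MS after 48 h chemical treatment (final 0.1% DMSO) of forskolin-primed (10 uM, 48 h) H295R cells; gain or loss fitted relative to DMSO, without maximum-tolerated-concentration filtering.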

[13] = CEETOX_H295R_CORTIC_noMTC: CeeTox H295R High-throughput Steroidogenesis Assay for Corticosterone (CORTIC), maximum tolerated concentration (MTC) filtered results only (AID 2283917; active means hit-call score of the fitted dose curve at least 0.9, where 1 is the maximum; inactive means score below 0.9); details: actives raise or lower the signal
Summary of the method: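 Human adrenal H295R cells were prestimulated 48 h with 10 uM forskolin, then exposed 48 h to chemical in 0.1% DMSO. Medium corticosterone was MTBE-extracted and quantified by HPLC-MS/MS; bidirectional fits versus DMSO, concentrations not MTC-filtered.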

[14] = CEETOX_H295R_DOC_noMTC: CeeTox H295R High-throughput Steroidogenesis Assay for DOC, maximum tolerated concentration (MTC) filtered results only (AID 2283918; active means hit-call score of the fitted dose curve at least 0.9, where 1 is the maximum; inactive means score below 0.9); details: actives raise or lower the signal
Summary of the method: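 11-Deoxycorticosterone secreted by human adrenal H295R cells quantified by HPLC-MS/MS after 48 h chemical exposure (0.1% DMSO), following 48 h 10 uM forskolin prestimulation. Concentrations not filtered by MTT-derived MTC; bidirectional fitting.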

[15] = CEETOX_H295R_ESTRADIOL_noMTC: CeeTox H295R High-throughput Steroidogenesis Assay for Estradiol, maximum tolerated concentration (MTC) filtered results only (AID 2283919; active means hit-call score of the fitted dose curve at least 0.9, where 1 is the maximum; inactive means score below 0.9); details: actives raise or lower the signal
Summary of the method: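 Readout: dansyl-derivatized estradiol quantified by LC-MS/MS in medium from H295R cells dosed 48 h (0.1% DMSO) following 48 h forskolin (10 uM) prestimulation. Gain or loss of signal fitted against DMSO; no MTC filtering applied.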

[16] = test system: Sodium/Iodide Symporter (NIS), SLC5A5 (gene 6528); assay: CPHEA_Stoker_NIS_Inhibition_RAIU: CPHEA's Radioactive Iodide Uptake (RAIU) Assay for Sodium/Iodide Symporter (NIS) Inhibition, Stoker and Laws Labs (AID 2283841)
Summary of the method: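 Iodide uptake read as CPM of intracellular 125I (final 329 pM) after 2 h room-temperature exposure in HEPES-buffered HBSS, pH 7.4. Human NIS-expressing HEK293T cells; six concentrations 0.001–100 uM, 0.5% DMSO, normalised to DMSO wells.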

[17] = molecular target: zebrafish Thyroid Hormone Receptor alpha (TRa), thraa (gene 30670) (UniProt Q98867); assay: ATG_zfTRa_XSP2: Attagene TRANS-FACTORIAL Multi-Species (XSP1) HepG2 Assay for zebrafish Thyroid Hormone Receptor alpha (TRa) (AID 2283832);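 further: actives raise zebrafish TRa-Gal4 reporter transcript above DMSO baseline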
Chain of zebrafish Thyroid Hormone Receptor alpha (TRa), thraa (gene 30670) (Q98867 whole entry, looked up, the tested form may be a part): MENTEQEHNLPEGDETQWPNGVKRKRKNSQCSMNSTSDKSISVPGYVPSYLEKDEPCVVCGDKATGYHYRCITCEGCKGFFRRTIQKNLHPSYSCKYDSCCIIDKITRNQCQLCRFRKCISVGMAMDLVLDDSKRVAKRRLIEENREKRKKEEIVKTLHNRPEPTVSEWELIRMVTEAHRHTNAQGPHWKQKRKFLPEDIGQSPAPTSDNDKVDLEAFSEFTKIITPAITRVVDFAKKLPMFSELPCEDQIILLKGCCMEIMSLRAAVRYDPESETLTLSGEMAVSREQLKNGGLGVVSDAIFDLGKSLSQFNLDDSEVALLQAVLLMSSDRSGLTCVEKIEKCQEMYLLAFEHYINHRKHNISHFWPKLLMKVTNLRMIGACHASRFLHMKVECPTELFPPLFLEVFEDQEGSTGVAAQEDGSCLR
Summary of the method: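 HepG2, transient MRTU transfection, exogenous NR-Gal4 chimeras; 24 h dosing; mRNA readout via RT-PCR/CE fluorescence; positive direction vs DMSO.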

[18] = ATG_M_61_XSP2: Attagene TRANS-FACTORIAL Multi-Species (XSP2) HepG2 Assay for M61 Transcription Factor (Internal Marker) (AID 2283835; active means hit-call score of the fitted dose curve at least 0.9, where 1 is the maximum; inactive means score below 0.9;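 further: active means a rise in signal above the DMSO baseline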)
Summary of the method: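 Internal background marker, read as RT-PCR/capillary-electrophoresis reporter mRNA 24 h post-dose in transiently transfected HepG2 cells. Androgen receptor stimulated with 3 nM 6-alpha-fluorotestosterone plus 1.5 nM norgestrel; gain of signal versus DMSO analysed.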

[19] = ATG_XTT_Cytotoxicity_XSP2: Cytotoxicity Assessment in the Attagene TRANS-FACTORIAL Multi-Species (XSP2) HepG2 Assay (AID 2283837)
Summary of the method: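 XTT-based cell number read-out in human HepG2 liver cells carrying transfected reporter units, measured 24 h after chemical dosing. Activity is signal loss versus DMSO baseline.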

Measured: AC50

CCCc1cc(=O)[nH]c(=S)[nH]1
inactive: [1] | [2] | [3] | [4] | [5] | [6] | [7]

Cc1oc(-c2ccccc2)nc1CCOc1cccc2c1ccn2CCC(=O)O
inactive: [8] | [10] | [11] | [12] | [13] | [15]
active: [9] 9.6 µM | [14] 6.44 µM

O=C(N[C@@H](Cc1ccccc1)[C@@H](O)C(=O)N1C[C@@H](O)[C@@H](O)C1)c1cc2cc(Cl)ccc2[nH]1
inactive: [8]

NC(=O)Cn1c(=O)cc(CCN2CCN(c3nccc4sccc34)CC2)c2ccc(F)cc21
inactive: [16] | [8]

CCc1c(C(=O)NN2CCCCC2)nn(-c2ccc(Cl)cc2Cl)c1-c1ccc(Br)cc1
inactive: [8]

Oc1ccc2ccccc2c1N=Nc1ccccc1
inactive: [16] | [8]

FC(F)(F)C(F)(F)C(F)(F)C(F)(F)C(F)(F)C(F)(F)CCI
inactive: [16] | [8]

CC(C)(C)c1cc(O)c(C(C)(C)C)cc1O
inactive: [17] | [3] | [18] | [5] | [7] | [16] | [8]
active: [1] 57.5 µM

Cc1ccc(C)c(C)c1
inactive: [8]

CC(=O)C(C)=CC1C(C)=CCCC1(C)C (stereo not given)
active: [1] 146 µM and 25.2 µM | [2] 8.16 µM and 12.9 µM
inactive: [3] | [4] | [18] | [5] | [19] | [7]
